In PubChem BioAssay AID588342 (National Center for Advancing Translational Sciences (NCATS), 2011):
Hit rate of the full screen: of about 360,000 compounds, about 25,000 (6.9%) were called active. A call without a number means that no potency is given here. Roughly 9% stayed inconclusive and do not appear here. Calls follow the shape of the dose curve; as a rule, active = well fitted inhibition curve with a large enough effect; inconclusive = small, poorly fitted or top-dose-only effect; inactive = flat fitted curve, though single readings scatter. Only a selection was taken, and actives are over-represented in it overall.
Also: nearly all actives have a fitted effect of over 55% in size.
Potency is read from the fitted curve at half-maximal effect.

What follows are compounds tested against Luciferin 4-monooxygenase (Photinus pyralis) (UniProt P08659) (assay: qHTS profiling assay for firefly luciferase inhibitor/activator using purifed enzyme and Km concentrations of substrates (counterscreen for miR-21 project)). Details: purified FLuc, luminescence inhibition; series mostly up to 57.5 µM.
Chain of Luciferin 4-monooxygenase (Photinus pyralis) (P08659 whole entry, looked up): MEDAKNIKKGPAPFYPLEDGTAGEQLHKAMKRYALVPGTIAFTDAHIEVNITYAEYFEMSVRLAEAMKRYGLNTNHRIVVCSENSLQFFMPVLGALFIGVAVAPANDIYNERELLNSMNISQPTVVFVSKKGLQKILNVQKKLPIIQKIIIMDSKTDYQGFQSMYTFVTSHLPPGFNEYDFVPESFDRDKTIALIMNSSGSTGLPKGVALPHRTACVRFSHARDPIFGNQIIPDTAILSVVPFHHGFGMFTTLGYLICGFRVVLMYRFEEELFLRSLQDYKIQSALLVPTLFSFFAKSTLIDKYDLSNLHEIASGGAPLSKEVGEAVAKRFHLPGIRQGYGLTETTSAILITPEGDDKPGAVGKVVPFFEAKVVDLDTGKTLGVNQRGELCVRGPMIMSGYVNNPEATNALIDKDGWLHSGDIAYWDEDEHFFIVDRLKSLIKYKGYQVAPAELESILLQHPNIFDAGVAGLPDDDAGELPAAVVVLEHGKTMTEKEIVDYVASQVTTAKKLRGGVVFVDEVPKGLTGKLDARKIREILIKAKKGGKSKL
Summary of the method: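 Purified P. pyralis luciferase (10nM final) with 10uM D-luciferin and 10uM ATP (Km levels) in 50mM Tris acetate pH 7.5, 10mM Mg acetate, 0.01% Tween-20, 0.05% BSA; qHTS 6-point titration, ~60 µM downward; luminescence read.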
`Cc1cc(C)cc(N(CC(=O)NC2CCCC2)C(=O)CCC(=O)Nc2cc(C)on2)c1` was tested, and the Potency was “inactive”. For `COc1ccc2[nH]cc(CCN3C(=O)c4ccc(C(=O)O)cc4C3=O)c2c1`, the Potency was 21.3 µM (active). With `COc1cc(C(C)=O)ccc1OC(=O)CN1C(=O)c2ccccc2C1=O` the Potency was “inactive”. For `CCOc1ccc(OCC)c(NC(=O)c2cc(C)nc3c2c(C)nn3-c2cccc(Cl)c2C)c1`, the Potency was “inactive”. `COc1cc(C(C)=O)ccc1OC(C)C(=O)Nc1ccc(S(=O)(=O)N2CCCC2)cc1` (stereo unspecified) was tested, and the Potency was “inactive”. With `O=C(c1cc(-c2ccc(F)cc2)on1)N1CCN(c2ccc(F)cc2)CC1` the Potency was “inactive”. With `COc1ccccc1NC(=O)/C=C/C(N)=O` the Potency was “inactive”. `O=C(Nc1cc(C(F)(F)F)ccc1Cl)c1nc2ccccc2nc1N1CCCCC1` was tested, and the Potency was “inactive”. With `Cc1ccnc(NC(=O)C(C)N2C(=O)c3ccccc3C2=O)c1` (stereo unspecified) the Potency was “inactive”. With `Cc1cc(NC(=O)CSc2nc(=O)cc(N)n2-c2ccc(F)cc2)no1` the Potency was “inactive”. `O=C(NC1CC1)c1cccc(Br)c1` was tested, and the Potency was “inactive”. With `CCOc1ccccc1C(=O)Nc1ccc2c(c1)N(C)C(=O)c1ccccc1S2` the Potency was “inactive”. `CCOC(=O)c1nc(Nc2ccc(C(=O)OC)cc2)c2ccccc2n1` was tested, and the Potency was “inactive”. With `O=C(Nc1ccncc1)c1ccccc1[N+](=O)[O-]` the Potency was “inactive”. With `CC(OC(=O)/C=C/c1ccccc1)C(=O)Nc1ccc(C(N)=O)cc1` (stereo unspecified) the Potency was “inactive”. For `CC1(C)CC(=O)c2c(n(S(=O)(=O)c3ccccc3)c3ccc(NS(=O)(=O)c4ccccc4)cc23)C1`, the Potency was “inactive”. `O=C(O)CCC(=O)Nc1ccc(N2CCOCC2)cc1` was tested, and the Potency was “inactive”. In the case of `CCOc1cc(/C=N/NC(=O)c2cc(-c3ccccc3)nc3ccccc23)ccc1O`, the Potency is reported as 16.9 µM (active). `COc1cc(CN2CC(C)CC(C)C2)cc([N+](=O)[O-])c1O` (stereo unspecified) was tested, and the Potency was “inactive”. `O=C(Nc1ccncc1)c1ccc(Cl)c([N+](=O)[O-])c1` was tested, and the Potency was “inactive”. In the case of `Cc1[nH]nc(-c2ccc(OCc3cnn(-c4ccccc4)c3)cc2O)c1Oc1ccc(Cl)cc1`, the Potency is reported as “inactive”. In the case of `COc1ccccc1-c1nnc(NC(=O)c2cccc(N3C(=O)CCC3=O)c2)o1`, the Potency is reported as 19 µM (active). In the case of `COc1cccc(CNCCSc2nnnn2C)c1OCc1ccccc1Cl`, the Potency is reported as “inactive”. For `COc1ccccc1C(=O)Nn1c(-c2cccs2)nc2ccccc2c1=O`, the Potency was “inactive”. `Cc1cccc(NC(=O)CSc2nc3c(c(=O)[nH]2)CCC3)c1C` was tested, and the Potency was “inactive”. With `COCCOC(=O)c1[nH]c2c(c1C)C(=O)CC(c1ccc(OC)cc1)C2` (stereo unspecified) the Potency was “inactive”. In the case of `CCS(=O)(=O)N1CCc2cc(C(=O)NCc3ccc(OC)cc3)ccc21`, the Potency is reported as “inactive”. `O=C1C=C(c2ccnc3cc(Cl)ccc23)C[C@@H](c2ccc3c(c2)OCO3)C1` was tested, and the Potency was “inactive”. `COc1ccc(NC(=O)CSc2nccn2C2CCCC2)cc1OC` was tested, and the Potency was “inactive”. For `Cc1cc(=O)n2[nH]c(-c3cccc(Cl)c3)cc2n1`, the Potency was 15.1 µM (active). For `COc1ccc2c(C)c(CCC(=O)NC3CC3)c(=O)oc2c1C`, the Potency was “inactive”. For `O=C(Nc1ccc(F)cc1F)c1cnn(-c2ccc(F)cc2)c1-n1cccc1`, the Potency was “inactive”. For `COc1cccc(CNC(=O)CN2C(=O)NC(Cc3ccccc3)(c3ccccc3)C2=O)c1` (stereo unspecified), the Potency was “inactive”. With `O=C(CSc1nc(Nc2ccc(F)c(F)c2)c2ccccc2n1)c1ccc(Cl)cc1` the Potency was “inactive”. `CS/C(=C\C(=O)c1ccco1)Nc1ccccc1Cl` was tested, and the Potency was 3.79 µM (active). For `O=C(CSc1nccn1-c1ccc(F)cc1)Nc1cccc2ccccc12`, the Potency was “inactive”. In the case of `Cc1ccc(NC(=O)c2cc3ccccc3o2)cc1`, the Potency is reported as 3.38 µM (active). With `Cc1cccc(NC(=O)Cn2cc(S(=O)(=O)Cc3ccccc3Cl)c3ccccc32)c1` the Potency was “inactive”. In the case of `Cc1ccccc1CNC(=O)Cn1c(C)c2cnn(-c3ccccc3)c(=O)c2c1C`, the Potency is reported as “inactive”. `CC(C)C12CN3CC(C(C)C)(CN(C1)C3c1ccc(OCc3ccccc3)cc1)C2=O` (stereo unspecified) was tested, and the Potency was “inactive”. In the case of `CCOC(=O)c1cc(-c2ccc(OC)c(S(=O)(=O)Nc3ccc(OC)cc3OC)c2)on1`, the Potency is reported as “inactive”. For `O=C(Nc1nc2ccccc2s1)c1ccc2c(c1)OCO2`, the Potency was 0.301 µM (active). For `COc1cc(NS(=O)(=O)c2ccc3c(c2)OCC(C(=O)N2CCCC2)O3)cc(OC)c1` (stereo unspecified), the Potency was “inactive”. For `Cc1ccc(CCNC(=O)c2nnc(Cc3cccc(F)c3)o2)cc1`, the Potency was “inactive”. `Cc1ccc(C)c(C(C)NC(=O)C2CCCO2)c1` (stereo unspecified) was tested, and the Potency was “inactive”. For `CC(OC(=O)c1ccc2ccccc2n1)C(=O)c1ccccc1` (stereo unspecified), the Potency was 0.953 µM (active). `CCOC(=O)c1ccc(NC(=O)CSc2nc3c([nH]c4ccccc43)c(=O)n2C)cc1` was tested, and the Potency was “inactive”. `COc1ccc(C2CC(c3cccs3)=NN2c2ccccc2)cc1` (stereo unspecified) was tested, and the Potency was 21.3 µM (active). In the case of `COc1ccccc1C(=O)NCCn1cc(SCc2ccccc2Cl)c2ccccc21`, the Potency is reported as “inactive”. `NS(=O)(=O)c1ccc2nc(NC(=O)CS(=O)(=O)c3ccc(F)cc3)sc2c1` was tested, and the Potency was “inactive”. With `Cc1cc(C)n(CC(=O)Nc2ccc([N+](=O)[O-])cc2)n1` the Potency was “inactive”. In the case of `COCCN(C(=O)c1ccco1)c1nnc(-c2ccc(OC)cc2)s1`, the Potency is reported as 21.3 µM (active). With `O=C(COC(=O)C1CC2C=CC1C2)Nc1ccccc1` (stereo unspecified) the Potency was 16.9 µM (active). In the case of `CC(=O)Oc1ccccc1C1=NN(C(C)=O)C(c2ccccc2)C1` (stereo unspecified), the Potency is reported as “inactive”. For `O=C(NCCc1ccccc1)c1ccc2c(c1)N(Cc1ccccc1)C(=O)c1ccccc1S2(=O)=O`, the Potency was “inactive”. `COc1ccc(C(=O)NCc2ccc(Cl)cc2)cc1S(=O)(=O)N1CCCC1` was tested, and the Potency was “inactive”. `CSCCC(NC(=O)c1ccccc1)C(=O)N1CCCCCCC1` (stereo unspecified) was tested, and the Potency was “inactive”. `COc1ccc2nc(SCc3ccccc3)nc(C)c2c1` was tested, and the Potency was 2.69 µM (active). `COc1ccccc1NC(=O)CN1C(=O)c2ccccc2Sc2ccc(C(=O)N3CCCC3)cc21` was tested, and the Potency was “inactive”. With `CCOc1ccc2nc(N3CCC(C(=O)Nc4cc(C)ccc4C)CC3)sc2c1` the Potency was “inactive”. For `Cc1cccc(N2CCN(C3=C(c4ccccc4)C(=O)c4ccccc43)CC2)c1C`, the Potency was “inactive”. `O=C(CCc1nc(CN2CCN(S(=O)(=O)c3ccc(F)cc3)CC2)no1)N1CCCCC1` was tested, and the Potency was “inactive”. In the case of `O=C1CCN(C(=S)NCCc2ccccc2)CC1`, the Potency is reported as “inactive”. `COc1ccc(S(=O)(=O)c2c(Nc3ccc(C)cc3)sc(C(=O)c3ccc(C)cc3)c2N)cc1` was tested, and the Potency was “inactive”. With `COc1cccc(OCc2cc(C(=O)N3CCN(C(=O)c4ccco4)CC3)no2)c1` the Potency was 12 µM (active). With `COc1ccc(-c2noc(CCC(=O)N(C)c3ccccc3C)n2)cc1` the Potency was “inactive”. In the case of `COC(=O)COc1ccc2c(c1C)O/C(=C\c1ccco1)C2=O`, the Potency is reported as 2.13 µM (active). In the case of `CN(Cc1ccccc1)C(=O)c1ccc(COc2ccccc2)cc1`, the Potency is reported as “inactive”. For `CCC(=O)Nc1cccc(-c2nc3cc(C)ccc3o2)c1`, the Potency was 2.69 µM (active). With `Cc1nc2cc(NCc3cccs3)ccc2n1C` the Potency was 15.1 µM (active). `CCNC(=O)CC1C(=O)N(c2ccc(F)cc2)C(=O)N1Cc1ccc(C)cc1` (stereo unspecified) was tested, and the Potency was “inactive”. In the case of `CCOc1ccc(N(CC)S(=O)(=O)N2CCCC(C(=O)NCc3ccc(Cl)cc3)C2)cc1` (stereo unspecified), the Potency is reported as “inactive”. With `COc1cc(OC)cc(C(=O)NCCSCc2ccco2)c1` the Potency was “inactive”. In the case of `Cc1cc(/C=C2/SC(=O)N(CC(=O)N3CCCC3)C2=O)ccc1N1CCOCC1`, the Potency is reported as 16.9 µM (active). For `CCOC(=O)c1ccc(CSc2nnc3cc(C)c4ccccc4n23)cc1`, the Potency was “inactive”. With `COc1ccc(NC(=O)CSc2ncnc3[nH]ncc23)cc1` the Potency was “inactive”. For `CCOC(=O)Cc1csc(NC(=O)Nc2ccccc2)n1`, the Potency was 12 µM (active). With `CC(C)CC(=O)NC(=S)NNC(=O)c1cccc([N+](=O)[O-])c1` the Potency was “inactive”. For `C1=C(CCNc2ncnc3c2cnn3-c2ccccc2)CCCC1`, the Potency was 3.38 µM (active). For `CCOc1cccc2sc(N3CCN(C(=O)C4CC4)CC3)nc12`, the Potency was “inactive”. In the case of `O=C(COC(=O)C1CC2CCCC(C1)C2=O)NC(=O)c1ccccc1` (stereo unspecified), the Potency is reported as “inactive”. In the case of `CN(CCO)c1ccc(/C=N/Nc2nncc3ccccc23)cc1`, the Potency is reported as 0.0757 µM (active). In the case of `COc1ccc(-c2nn3c(-c4ccc(OC)cc4)nnc3c3ccccc23)cc1`, the Potency is reported as “inactive”. With `Cc1ccc(NC(=O)c2oc3ccccc3c2C)c([N+](=O)[O-])c1` the Potency was “inactive”. For `NC(=O)Cc1nc2scc(-c3ccc(Cl)cc3)c2c(=O)[nH]1`, the Potency was “inactive”. `Cn1nc(C(C)(C)C)c(NC(=O)c2sccc2Cl)c1C(C)(C)C` was tested, and the Potency was “inactive”. For `CC(C)CNC(=O)C(=O)Nc1ccc(N(C)C)cc1`, the Potency was 10.7 µM (active). With `CCC(=O)Nc1c(C(=O)N2CCN(c3ccc(F)cc3)CC2)oc2ccccc12` the Potency was “inactive”. With `O=C(OCCN1C(=O)c2ccccc2C1=O)Oc1ccccc1` the Potency was “inactive”. In the case of `Cc1cccc(OCC(=O)NCC(=O)N/N=C/c2ccc(N(C)C)cc2)c1`, the Potency is reported as “inactive”. `NS(=O)(=O)c1ccc(CCNC(=O)COC(=O)COc2cccc(C(F)(F)F)c2)cc1` was tested, and the Potency was “inactive”. In the case of `Cc1ccc(C)c(NC(=O)NNC(=O)c2ccc3ccccc3c2O)c1`, the Potency is reported as “inactive”. `O=C(c1ccccc1)c1ccc(C(=O)N2CCN(c3ccccc3)CC2)cc1` was tested, and the Potency was “inactive”. `COC(=O)c1c(NC(=O)C(C)Oc2ccc(Cl)c(C)c2)sc(C)c1C` (stereo unspecified) was tested, and the Potency was “inactive”. With `CCOc1ccc(CCNC(=O)CN(c2ccc(C)cc2)S(=O)(=O)N(C)C)cc1OCC` the Potency was “inactive”. In the case of `CC(C)OCCCn1c(SCC(=O)c2ccccc2)nc2c(sc3ccccc32)c1=O`, the Potency is reported as “inactive”. `CCOC(=O)C1=C(c2ccccc2)O/C(=C(/C(=O)OC)C(F)(F)F)S1` was tested, and the Potency was “inactive”. In the case of `CCOc1ccc(C(=O)N2CCN(CCc3ccccn3)CC2)cc1`, the Potency is reported as “inactive”. `Cc1ccc(-n2c(SCC(=O)Nc3cccc(F)c3)nc3c(oc4ccccc43)c2=O)cc1C` was tested, and the Potency was “inactive”. `CS(=O)(=O)c1ccccc1C(=O)Nc1ccc2sccc2c1` was tested, and the Potency was “inactive”. `CCn1c(=O)cc(OCC(=O)Nc2cc(Cl)c(OC)cc2OC)c2ccccc21` was tested, and the Potency was “inactive”. For `O=C(/C=C/c1ccccc1[N+](=O)[O-])OC1CCCCC1=O` (stereo unspecified), the Potency was 15.1 µM (active). `CCCCCn1c(CCCNC(=O)c2ccccc2OC)nc2ccccc21` was tested, and the Potency was “inactive”. In the case of `CC(NC(=S)Nc1ccc(OC(F)F)cc1)c1ccc(F)cc1` (stereo unspecified), the Potency is reported as “inactive”. `COc1ccccc1NC(=O)c1cc(Cl)nc2ccccc12` was tested, and the Potency was “inactive”. For `O=C(Nc1ccccc1C(=O)O)c1cc(S(=O)(=O)N2CCCCC2)cs1`, the Potency was 23.9 µM (active).
